Measured values reported in article PMC7862700, “An all-to-all approach to the identification of sequence-specific readers for epigenetic DNA modifications on cytosine”.

Tests used:
Assay in all cases: DAPPL (digital affinity profiling via proximity ligation, sequencing); 10 mM Tris-HCl pH 7.5, 50 mM NaCl, 1 mM DTT, 4% glycerol, room temperature, 30 min; GST-TFs on glutathione beads, 16-mer random dsDNA library, 0.1% formaldehyde crosslink after washing; high values mean tight binding
FLI1 = molecular target: T1, FLI1 (Homo sapiens, UniProt Q01543 1-452); conditions: protein: recombinant; tags: N-terminal GST; dsDNA, one strand shown
T1 sequence: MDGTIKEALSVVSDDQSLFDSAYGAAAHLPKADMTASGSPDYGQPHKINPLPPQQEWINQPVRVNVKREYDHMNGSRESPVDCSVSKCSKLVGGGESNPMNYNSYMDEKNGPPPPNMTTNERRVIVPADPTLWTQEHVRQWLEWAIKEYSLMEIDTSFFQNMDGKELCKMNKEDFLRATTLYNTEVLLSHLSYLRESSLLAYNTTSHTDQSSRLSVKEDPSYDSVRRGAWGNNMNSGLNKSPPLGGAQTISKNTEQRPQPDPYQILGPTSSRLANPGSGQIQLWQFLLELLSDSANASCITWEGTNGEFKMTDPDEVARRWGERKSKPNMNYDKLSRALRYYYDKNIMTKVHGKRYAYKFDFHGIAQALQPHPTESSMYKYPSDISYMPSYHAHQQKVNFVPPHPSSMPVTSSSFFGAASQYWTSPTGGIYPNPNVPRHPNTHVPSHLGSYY
Procedure, shortened: (§1)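 Pools of DNA-barcoded human transcription factors, expressed in yeast as GST fusions on glutathione beads and combined with a tag-only sample, were incubated with 200 nmole of a 16-mer random double-stranded DNA library. Incubation took 30 min at room temperature in Tris/NaCl/DTT/glycerol buffer and was followed by washing, 0.1% formaldehyde crosslinking, proximity ligation (BsaI/T4 ligase, 1 h, 37 °C), PCR amplification and sequencing on an Illumina NextSeq500. Binding signal is the ratio of a hexamer's read frequency for a factor to its frequency for the tag-only sample.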

ELK1 = molecular target: T2, ELK1 (Homo sapiens, UniProt P19419 1-428); conditions: protein: recombinant; tags: N-terminal GST; dsDNA, one strand shown
T2 sequence: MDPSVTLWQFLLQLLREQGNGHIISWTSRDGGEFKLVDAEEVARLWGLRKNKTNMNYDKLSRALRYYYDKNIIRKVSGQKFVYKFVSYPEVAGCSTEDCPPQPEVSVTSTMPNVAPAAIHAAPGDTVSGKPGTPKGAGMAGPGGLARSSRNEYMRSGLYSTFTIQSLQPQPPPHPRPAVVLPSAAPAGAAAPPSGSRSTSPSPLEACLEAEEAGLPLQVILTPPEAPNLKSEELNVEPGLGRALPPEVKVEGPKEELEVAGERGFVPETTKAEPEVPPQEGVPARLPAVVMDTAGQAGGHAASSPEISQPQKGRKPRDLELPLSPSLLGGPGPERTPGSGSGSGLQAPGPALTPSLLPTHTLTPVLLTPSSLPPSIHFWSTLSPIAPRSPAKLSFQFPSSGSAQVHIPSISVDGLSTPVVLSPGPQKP
Procedure, shortened: as §1

GABPA = molecular target: T3, GABPA (Homo sapiens, UniProt Q06546 1-454); conditions: protein: recombinant; tags: N-terminal GST; dsDNA, one strand shown
T3 sequence: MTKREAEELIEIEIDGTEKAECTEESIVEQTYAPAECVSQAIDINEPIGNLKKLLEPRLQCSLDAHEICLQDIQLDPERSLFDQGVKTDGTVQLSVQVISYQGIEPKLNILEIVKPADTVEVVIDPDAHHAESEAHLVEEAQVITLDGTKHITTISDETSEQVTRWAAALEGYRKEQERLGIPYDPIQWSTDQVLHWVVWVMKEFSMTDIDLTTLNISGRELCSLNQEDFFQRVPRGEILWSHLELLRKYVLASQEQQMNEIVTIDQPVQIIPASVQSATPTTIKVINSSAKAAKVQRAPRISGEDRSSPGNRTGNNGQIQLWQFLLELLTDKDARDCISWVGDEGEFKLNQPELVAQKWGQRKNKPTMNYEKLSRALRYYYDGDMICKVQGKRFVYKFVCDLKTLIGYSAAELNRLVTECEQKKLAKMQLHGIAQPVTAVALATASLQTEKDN
Procedure, shortened: as §1

ERG = molecular target: T4, ERG (Homo sapiens, UniProt P11308 1-479); conditions: protein: recombinant; tags: N-terminal GST; dsDNA, one strand shown
T4 sequence: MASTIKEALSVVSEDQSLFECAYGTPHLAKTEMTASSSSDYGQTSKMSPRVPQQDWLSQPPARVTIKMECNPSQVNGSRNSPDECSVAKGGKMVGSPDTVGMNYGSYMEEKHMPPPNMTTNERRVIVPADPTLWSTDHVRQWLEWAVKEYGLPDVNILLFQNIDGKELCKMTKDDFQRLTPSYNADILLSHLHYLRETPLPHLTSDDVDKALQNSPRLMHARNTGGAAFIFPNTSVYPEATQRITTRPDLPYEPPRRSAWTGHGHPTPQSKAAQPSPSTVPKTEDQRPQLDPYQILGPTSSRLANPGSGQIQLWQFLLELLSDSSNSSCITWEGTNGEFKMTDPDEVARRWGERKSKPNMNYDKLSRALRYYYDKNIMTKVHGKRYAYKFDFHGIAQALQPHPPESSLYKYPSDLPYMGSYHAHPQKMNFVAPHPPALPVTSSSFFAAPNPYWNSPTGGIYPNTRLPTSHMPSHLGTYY
Procedure, shortened: as §1

ELF1 = ELF1 (Homo sapiens, UniProt P32519 1-619); conditions: protein: recombinant; tags: N-terminal GST; dsDNA, one strand shown
Procedure, shortened: as §1

EHF = molecular target: T5, EHF (Homo sapiens, UniProt Q9NZC4 1-300); conditions: protein: recombinant; tags: N-terminal GST; dsDNA, one strand shown
T5 sequence: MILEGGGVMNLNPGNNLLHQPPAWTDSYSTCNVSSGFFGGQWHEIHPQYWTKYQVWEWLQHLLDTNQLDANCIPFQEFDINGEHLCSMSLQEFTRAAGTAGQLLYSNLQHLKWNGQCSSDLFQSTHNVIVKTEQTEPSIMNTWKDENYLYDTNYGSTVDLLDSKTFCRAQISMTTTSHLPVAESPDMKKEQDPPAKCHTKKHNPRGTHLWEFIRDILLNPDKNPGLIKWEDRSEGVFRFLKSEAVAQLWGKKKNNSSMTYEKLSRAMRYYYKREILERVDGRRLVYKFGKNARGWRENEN
Procedure, shortened: as §1

SPI1 = SPI1 (Homo sapiens, UniProt P17947 1-270); conditions: protein: recombinant; tags: N-terminal GST; dsDNA, one strand shown
Procedure, shortened: as §1

SPIB = SPIB (Homo sapiens, UniProt Q01892 1-262); conditions: protein: recombinant; tags: N-terminal GST; dsDNA, one strand shown
Procedure, shortened: as §1

ELK3 = molecular target: T6, ELK3 (Homo sapiens, UniProt P41970 1-407); conditions: protein: recombinant; tags: N-terminal GST; dsDNA, one strand shown
T6 sequence: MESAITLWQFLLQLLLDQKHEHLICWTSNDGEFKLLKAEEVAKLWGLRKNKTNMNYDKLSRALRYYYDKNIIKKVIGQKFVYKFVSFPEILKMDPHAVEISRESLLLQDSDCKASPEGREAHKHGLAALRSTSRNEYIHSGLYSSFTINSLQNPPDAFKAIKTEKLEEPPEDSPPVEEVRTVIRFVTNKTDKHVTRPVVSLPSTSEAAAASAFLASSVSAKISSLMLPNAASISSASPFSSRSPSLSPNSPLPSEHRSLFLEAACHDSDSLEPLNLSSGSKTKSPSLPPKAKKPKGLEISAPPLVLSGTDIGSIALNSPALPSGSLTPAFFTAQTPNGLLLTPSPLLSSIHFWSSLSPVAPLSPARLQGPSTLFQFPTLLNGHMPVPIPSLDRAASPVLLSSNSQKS
Procedure, shortened: as §1

FEV = molecular target: T7, FEV (Homo sapiens, UniProt Q99581 1-238); conditions: protein: recombinant; tags: N-terminal GST; dsDNA, one strand shown
T7 sequence: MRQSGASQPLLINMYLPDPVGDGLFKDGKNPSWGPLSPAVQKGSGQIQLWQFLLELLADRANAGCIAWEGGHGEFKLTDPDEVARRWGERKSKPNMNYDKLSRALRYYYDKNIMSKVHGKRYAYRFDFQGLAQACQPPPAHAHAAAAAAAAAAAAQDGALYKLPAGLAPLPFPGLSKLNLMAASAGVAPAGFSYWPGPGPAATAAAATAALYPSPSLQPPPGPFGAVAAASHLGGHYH
Procedure, shortened: as §1

ETV5 = ETV5 (Homo sapiens, UniProt P41161 1-510); conditions: protein: recombinant; tags: N-terminal GST; dsDNA, one strand shown
Procedure, shortened: as §1

HSF1 = HSF1 (Homo sapiens, UniProt Q00613 1-529); conditions: protein: recombinant; tags: N-terminal GST; chain copies: 3; dsDNA, one strand shown
Procedure, shortened: as §1

SPIC = molecular target: T8, SPIC (Homo sapiens, UniProt Q8N5J4 1-248); conditions: protein: recombinant; tags: N-terminal GST; dsDNA, one strand shown
T8 sequence: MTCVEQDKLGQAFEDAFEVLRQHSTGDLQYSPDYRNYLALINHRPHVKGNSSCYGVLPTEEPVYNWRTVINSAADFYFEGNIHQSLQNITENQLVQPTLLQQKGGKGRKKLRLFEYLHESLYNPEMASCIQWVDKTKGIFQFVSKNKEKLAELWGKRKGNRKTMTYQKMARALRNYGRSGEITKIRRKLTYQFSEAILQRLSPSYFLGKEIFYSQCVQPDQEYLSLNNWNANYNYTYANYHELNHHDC
Procedure, shortened: as §1

ELF4 = ELF4 (Homo sapiens, UniProt Q99607 1-663); conditions: protein: recombinant; tags: N-terminal GST; dsDNA, one strand shown
Procedure, shortened: as §1

ELK4 = molecular target: T9, ELK4 (Homo sapiens, UniProt P28324-2 1-405); conditions: protein: recombinant; tags: N-terminal GST; dsDNA, one strand shown
T9 sequence: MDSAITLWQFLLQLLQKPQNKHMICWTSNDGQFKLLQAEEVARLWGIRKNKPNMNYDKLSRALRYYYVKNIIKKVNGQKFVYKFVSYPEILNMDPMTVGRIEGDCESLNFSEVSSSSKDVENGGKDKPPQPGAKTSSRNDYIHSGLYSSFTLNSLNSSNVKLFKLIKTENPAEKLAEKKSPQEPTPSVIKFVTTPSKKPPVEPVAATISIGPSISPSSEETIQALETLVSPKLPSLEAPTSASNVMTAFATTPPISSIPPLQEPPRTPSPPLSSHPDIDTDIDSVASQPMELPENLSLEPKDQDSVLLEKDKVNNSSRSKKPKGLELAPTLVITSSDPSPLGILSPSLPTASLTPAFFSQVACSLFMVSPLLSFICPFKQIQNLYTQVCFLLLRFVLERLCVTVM
Procedure, shortened: as §1

ETV2 = molecular target: T10, ETV2 (Homo sapiens, UniProt O00321 1-342); conditions: protein: recombinant; tags: N-terminal GST; dsDNA, one strand shown
T10 sequence: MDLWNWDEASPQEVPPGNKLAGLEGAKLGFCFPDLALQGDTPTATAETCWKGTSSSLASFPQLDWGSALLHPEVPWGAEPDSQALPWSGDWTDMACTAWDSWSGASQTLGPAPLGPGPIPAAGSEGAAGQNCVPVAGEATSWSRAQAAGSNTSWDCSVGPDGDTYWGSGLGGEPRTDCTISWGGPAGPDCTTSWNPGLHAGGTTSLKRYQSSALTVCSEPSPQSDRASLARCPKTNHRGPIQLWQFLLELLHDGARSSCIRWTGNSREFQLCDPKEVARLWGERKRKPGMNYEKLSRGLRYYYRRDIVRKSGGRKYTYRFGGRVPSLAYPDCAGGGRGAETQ
Procedure, shortened: as §1

ELF3 = molecular target: T11, ELF3 (Homo sapiens, UniProt P78545 1-371); conditions: protein: recombinant; tags: N-terminal GST; dsDNA, one strand shown
T11 sequence: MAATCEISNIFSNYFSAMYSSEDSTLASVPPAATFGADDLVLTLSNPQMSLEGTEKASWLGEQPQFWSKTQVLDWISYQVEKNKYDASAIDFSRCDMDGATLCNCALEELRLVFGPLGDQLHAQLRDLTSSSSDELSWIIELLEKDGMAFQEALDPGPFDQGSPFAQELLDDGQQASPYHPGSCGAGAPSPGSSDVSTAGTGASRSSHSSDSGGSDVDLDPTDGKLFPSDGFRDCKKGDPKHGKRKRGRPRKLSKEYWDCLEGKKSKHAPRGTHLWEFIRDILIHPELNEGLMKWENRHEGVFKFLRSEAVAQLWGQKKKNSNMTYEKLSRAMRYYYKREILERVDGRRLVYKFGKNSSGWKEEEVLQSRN
Procedure, shortened: as §1

CRX = CRX (Homo sapiens, UniProt O43186 1-299); conditions: protein: recombinant; tags: N-terminal GST; dsDNA, one strand shown
Procedure, shortened: as §1

ETV1 = ETV1 (Homo sapiens, UniProt P50549 1-477); conditions: protein: recombinant; tags: N-terminal GST; dsDNA, one strand shown
Procedure, shortened: as §1

ELF4, sequence (Q99607 whole entry): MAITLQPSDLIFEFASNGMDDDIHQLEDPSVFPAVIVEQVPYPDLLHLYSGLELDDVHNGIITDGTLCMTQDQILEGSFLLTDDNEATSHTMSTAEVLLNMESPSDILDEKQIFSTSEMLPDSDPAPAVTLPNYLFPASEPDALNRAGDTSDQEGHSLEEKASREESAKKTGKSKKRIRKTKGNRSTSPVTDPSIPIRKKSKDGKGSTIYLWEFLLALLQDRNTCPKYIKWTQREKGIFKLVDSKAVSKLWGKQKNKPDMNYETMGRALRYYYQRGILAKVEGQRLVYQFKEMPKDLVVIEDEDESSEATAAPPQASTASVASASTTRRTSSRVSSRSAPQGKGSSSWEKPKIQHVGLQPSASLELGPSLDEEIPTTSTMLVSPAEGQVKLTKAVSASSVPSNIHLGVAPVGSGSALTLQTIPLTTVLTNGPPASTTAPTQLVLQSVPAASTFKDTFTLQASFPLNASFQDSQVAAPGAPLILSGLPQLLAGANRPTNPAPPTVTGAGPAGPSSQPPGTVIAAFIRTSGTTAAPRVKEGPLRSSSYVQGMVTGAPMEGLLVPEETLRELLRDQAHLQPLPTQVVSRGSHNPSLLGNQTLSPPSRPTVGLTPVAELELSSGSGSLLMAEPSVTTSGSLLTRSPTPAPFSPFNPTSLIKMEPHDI
SPIB, sequence (Q01892 whole entry): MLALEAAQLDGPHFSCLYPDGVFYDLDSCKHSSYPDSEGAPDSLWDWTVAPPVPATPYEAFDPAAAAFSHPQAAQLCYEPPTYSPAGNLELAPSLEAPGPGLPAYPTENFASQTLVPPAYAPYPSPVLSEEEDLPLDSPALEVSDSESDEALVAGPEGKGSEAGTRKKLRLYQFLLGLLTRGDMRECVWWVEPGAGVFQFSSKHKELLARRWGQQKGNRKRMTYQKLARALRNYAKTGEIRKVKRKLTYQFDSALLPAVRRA
ETV5, sequence (P41161 whole entry): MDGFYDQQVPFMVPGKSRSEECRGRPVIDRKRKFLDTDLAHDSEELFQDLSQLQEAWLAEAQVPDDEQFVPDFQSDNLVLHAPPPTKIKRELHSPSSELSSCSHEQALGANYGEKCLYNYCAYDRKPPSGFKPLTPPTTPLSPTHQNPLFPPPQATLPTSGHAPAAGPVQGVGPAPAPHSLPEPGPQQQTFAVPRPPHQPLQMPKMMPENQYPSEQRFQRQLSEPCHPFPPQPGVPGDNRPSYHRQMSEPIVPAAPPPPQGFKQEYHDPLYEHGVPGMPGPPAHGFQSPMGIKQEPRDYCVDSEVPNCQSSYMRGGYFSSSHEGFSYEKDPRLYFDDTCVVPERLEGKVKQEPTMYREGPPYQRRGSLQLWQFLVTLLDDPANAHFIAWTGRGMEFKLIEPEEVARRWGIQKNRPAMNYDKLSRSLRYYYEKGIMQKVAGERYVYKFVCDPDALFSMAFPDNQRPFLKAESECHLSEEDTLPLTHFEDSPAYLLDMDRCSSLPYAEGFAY
CRX, sequence (O43186 whole entry): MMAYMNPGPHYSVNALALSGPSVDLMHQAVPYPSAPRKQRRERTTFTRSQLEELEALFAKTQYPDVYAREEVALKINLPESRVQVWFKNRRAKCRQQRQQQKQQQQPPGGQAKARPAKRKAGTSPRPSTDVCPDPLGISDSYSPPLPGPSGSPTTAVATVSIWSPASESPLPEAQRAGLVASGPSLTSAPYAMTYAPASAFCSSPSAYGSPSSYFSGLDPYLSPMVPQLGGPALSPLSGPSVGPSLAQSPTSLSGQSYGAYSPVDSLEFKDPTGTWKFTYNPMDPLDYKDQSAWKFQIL
ELF1, sequence (P32519 whole entry): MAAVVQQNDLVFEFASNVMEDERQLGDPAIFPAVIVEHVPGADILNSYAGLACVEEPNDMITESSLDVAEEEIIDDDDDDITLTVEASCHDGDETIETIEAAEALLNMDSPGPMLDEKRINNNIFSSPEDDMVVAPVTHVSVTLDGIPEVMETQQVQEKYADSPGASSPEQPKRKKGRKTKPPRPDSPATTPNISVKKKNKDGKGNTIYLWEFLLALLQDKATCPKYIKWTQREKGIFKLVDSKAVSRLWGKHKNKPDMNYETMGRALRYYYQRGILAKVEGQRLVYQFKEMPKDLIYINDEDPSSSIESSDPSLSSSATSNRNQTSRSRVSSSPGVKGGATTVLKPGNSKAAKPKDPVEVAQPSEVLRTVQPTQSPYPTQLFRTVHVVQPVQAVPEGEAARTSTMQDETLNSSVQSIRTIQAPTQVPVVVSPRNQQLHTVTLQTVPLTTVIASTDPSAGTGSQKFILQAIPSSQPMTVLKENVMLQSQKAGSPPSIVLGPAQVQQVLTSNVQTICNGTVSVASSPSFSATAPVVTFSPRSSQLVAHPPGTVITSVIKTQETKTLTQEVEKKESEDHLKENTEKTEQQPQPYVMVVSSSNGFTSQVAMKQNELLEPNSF
ETV1, sequence (P50549 whole entry): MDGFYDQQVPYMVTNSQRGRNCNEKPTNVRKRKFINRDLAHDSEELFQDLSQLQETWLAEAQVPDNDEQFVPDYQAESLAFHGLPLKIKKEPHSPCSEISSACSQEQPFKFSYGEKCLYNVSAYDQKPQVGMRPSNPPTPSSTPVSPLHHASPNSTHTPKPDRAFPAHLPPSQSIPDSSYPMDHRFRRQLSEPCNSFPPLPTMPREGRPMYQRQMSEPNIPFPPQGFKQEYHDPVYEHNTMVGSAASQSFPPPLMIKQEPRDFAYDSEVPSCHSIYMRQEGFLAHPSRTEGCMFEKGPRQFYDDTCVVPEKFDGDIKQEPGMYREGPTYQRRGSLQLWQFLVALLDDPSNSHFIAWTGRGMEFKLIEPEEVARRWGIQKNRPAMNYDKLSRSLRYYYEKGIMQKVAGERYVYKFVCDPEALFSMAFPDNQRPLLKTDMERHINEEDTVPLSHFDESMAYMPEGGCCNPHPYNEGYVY
HSF1, sequence (Q00613 whole entry): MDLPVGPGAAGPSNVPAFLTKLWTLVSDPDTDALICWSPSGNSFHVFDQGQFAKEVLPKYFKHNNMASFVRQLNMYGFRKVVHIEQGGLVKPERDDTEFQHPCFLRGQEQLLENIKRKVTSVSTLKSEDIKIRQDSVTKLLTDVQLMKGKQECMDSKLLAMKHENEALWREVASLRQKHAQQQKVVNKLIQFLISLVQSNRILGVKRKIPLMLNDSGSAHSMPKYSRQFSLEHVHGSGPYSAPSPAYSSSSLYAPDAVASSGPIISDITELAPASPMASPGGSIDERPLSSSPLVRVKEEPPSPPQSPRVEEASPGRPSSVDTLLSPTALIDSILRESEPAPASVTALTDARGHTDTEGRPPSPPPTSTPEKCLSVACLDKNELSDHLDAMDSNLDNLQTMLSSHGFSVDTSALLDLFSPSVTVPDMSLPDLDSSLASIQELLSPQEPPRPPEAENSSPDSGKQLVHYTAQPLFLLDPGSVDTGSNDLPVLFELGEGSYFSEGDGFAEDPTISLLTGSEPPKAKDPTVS

TACGAT was tested, and the binding signal (FLI1) was 1.14 fold enrichment (6-mer frequency, TF over GST control), the binding signal (ELK1) was 1.09 fold enrichment (6-mer frequency, TF over GST control) and the binding signal (GABPA) was 1.17 fold enrichment (6-mer frequency, TF over GST control). The binding signal (ERG) was 1.11 fold enrichment (6-mer frequency, TF over GST control), the binding signal (ELF1) was 1.11 fold enrichment (6-mer frequency, TF over GST control) and the binding signal (EHF) was 1.03 fold enrichment (6-mer frequency, TF over GST control). The binding signal (SPI1) was 1.09 fold enrichment (6-mer frequency, TF over GST control), the binding signal (SPIB) was 1.14 fold enrichment (6-mer frequency, TF over GST control) and the binding signal (ELK3) was 1.09 fold enrichment (6-mer frequency, TF over GST control). The binding signal (FEV) was 1.13 fold enrichment (6-mer frequency, TF over GST control), the binding signal (ETV5) was 1.12 fold enrichment (6-mer frequency, TF over GST control) and the binding signal (HSF1) was 1.13 fold enrichment (6-mer frequency, TF over GST control). The binding signal (SPIC) was 1.05 fold enrichment (6-mer frequency, TF over GST control), the binding signal (ELF4) was 1.11 fold enrichment (6-mer frequency, TF over GST control) and the binding signal (ELK4) was 1.14 fold enrichment (6-mer frequency, TF over GST control). The binding signal (ETV2) was 1.12 fold enrichment (6-mer frequency, TF over GST control), the binding signal (ELF3) was 1.11 fold enrichment (6-mer frequency, TF over GST control) and the binding signal (CRX) was 1.37 fold enrichment (6-mer frequency, TF over GST control). For the same sequence, the binding signal (ETV1) was 1.07 fold enrichment (6-mer frequency, TF over GST control).
